Measurements: PubChem BioAssay (NCI)
This is part of a sample that, as a whole, favours compounds with a hit. Of some 79,000 tested, about 15% had one in any assay. Values without a mark were called inactive. Activity calls are given as the source filed them. No stated cut-off is given here; in the data, active means growth inhibition above about 70%; inactive means the rest.

How the values were obtained:
[1] = NCI Yeast Anticancer Drug Screen. Data for the rad52 strain (AID 147);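 further: 0% = growth of vehicle-treated control cultures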; conditions: S. cerevisiae rad52 mutant growth inhibition, stronger effect = higher value
How it was run: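 Growth of repair-deficient yeast cells was compared between compound-treated and vehicle-treated cultures to give percent inhibition.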

[2] = NCI Yeast Anticancer Drug Screen. Data for the wt1 strain (AID 149);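 further: 0% = growth of vehicle-treated wt1 cultures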; conditions: S. cerevisiae wt1 strain (SPY 50644) growth inhibition, stronger effect = higher value
How it was run: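 Growth inhibition read against vehicle controls after compound exposure of the wt1 yeast strain.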

[3] = NCI Yeast Anticancer Drug Screen. Data for the mgt1 strain (AID 153); conditions: S. cerevisiae mgt1 mutant growth inhibition, stronger effect = higher value
How it was run: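 Compounds were applied to mgt1 mutant yeast, and growth was then compared against vehicle-treated control cultures to give percent inhibition.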

[4] = NCI Yeast Anticancer Drug Screen. Data for the rad50 strain (AID 155);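 further: 0% = growth of vehicle-only cultures of the same strain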; conditions: S. cerevisiae rad50 strain growth inhibition, stronger effect = higher value
How it was run: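 Readout: growth inhibition relative to vehicle-treated cultures. Compound exposure was carried out in a genetically defined yeast strain deficient in DNA damage repair.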

[5] = NCI Yeast Anticancer Drug Screen. Data for the mec2-1 strain (AID 157); conditions: S. cerevisiae mec2-1 strain, stronger effect = higher value
How it was run: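 Compounds were applied to mec2-1 yeast cells. Their growth was then compared with that of vehicle-treated cultures to give growth inhibition.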

[6] = NCI Yeast Anticancer Drug Screen. Data for the rad14 strain (AID 159);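 further: 0% = growth of vehicle-treated control cultures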; conditions: S. cerevisiae rad14 strain growth inhibition, stronger effect = higher value
How it was run: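 Growth inhibition vs vehicle controls; genetically altered yeast strain (DNA damage repair defect) treated with test compounds.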

[7] = NCI Yeast Anticancer Drug Screen. Data for the sgs1 mgt1 strain (AID 161);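 further: 0% = growth of cultures given vehicle only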; conditions: S. cerevisiae sgs1 mgt1 strain, stronger effect = higher value
How it was run: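 Percent growth inhibition was derived by comparing compound-exposed mutant yeast with vehicle-exposed cultures. The strain carries alterations in DNA damage repair.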

[8] = NCI Yeast Anticancer Drug Screen. Data for the CLN2oe strain (AID 163);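 further: 0% = growth of vehicle-only control cultures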; conditions: S. cerevisiae CLN2oe strain, stronger effect = higher value
How it was run: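 Cells of an engineered yeast line with disturbed cell-cycle regulation are treated with compound. Inhibition of growth is then calculated relative to the vehicle-treated reference.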

[9] = NCI Yeast Anticancer Drug Screen. Data for the cln2 rad14 strain (AID 165);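 further: 0% = growth equal to vehicle treated cultures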; conditions: S. cerevisiae cln2 rad14 strain, stronger effect = higher value
How it was run: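 Strain: cln2 rad14 yeast, altered in cell cycle control and DNA damage repair. Read-out: growth inhibition vs vehicle.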

[10] = NCI Yeast Anticancer Drug Screen. Data for the bub3 strain (AID 167); conditions: S. cerevisiae bub3 mutant strain, stronger effect = higher value
How it was run: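 Readout: yeast growth inhibition, expressed relative to vehicle-only wells. The test organism is a mutant strain from a panel with lesions in DNA repair or checkpoint genes.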

[11] = NCI Yeast Anticancer Drug Screen. Data for the wt2 strain (AID 169);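 further: 0% = growth of vehicle-treated yeast cultures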; conditions: S. cerevisiae wt2 strain growth inhibition, stronger effect = higher value
How it was run: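 Growth of compound-treated yeast is measured and expressed as inhibition relative to vehicle-only controls.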

[12] = NCI Yeast Anticancer Drug Screen. Data for the mlh1 strain (AID 171);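 further: 0% = growth of vehicle-treated control cultures of the same strain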; conditions: S. cerevisiae mlh1 strain growth inhibition, stronger effect = higher value
How it was run: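 Test agents were incubated with yeast bearing a defined DNA damage repair or cell cycle control alteration; values are growth inhibition normalised to vehicle-treated cultures.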

[13] = NCI Yeast Anticancer Drug Screen. Data for the sgs1 strain (AID 173);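 further: 0% = growth of vehicle-only control cultures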; conditions: S. cerevisiae sgs1 mutant, stronger effect = higher value
How it was run: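 Strain with an altered DNA repair or cell cycle pathway exposed to compound. Growth then measured. Value = inhibition versus vehicle control.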

[14] = NCI Yeast Anticancer Drug Screen. Data for the mlh1 rad18 strain (AID 175); conditions: S. cerevisiae mlh1 rad18 strain growth inhibition, stronger effect = higher value
How it was run: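 A repair-deficient yeast strain is exposed to test compound, and growth is scored relative to vehicle-treated controls.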

[15] = NCI Yeast Anticancer Drug Screen. Data for the rad18 strain (AID 177); conditions: S. cerevisiae rad18 mutant growth inhibition, stronger effect = higher value
How it was run: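 DNA-repair-defective yeast; compound treatment; growth inhibition scored against vehicle.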

[16] = at 5.0 µM (retest, dose inferred, filed as 0.5)
[17] = at 50.0 µM (retest, dose inferred, filed as 5.0)

CC(=O)ON1C(=O)c2cccc3cccc(c23)C1=O
growth inhibition ([1]; at 1.2 µM): 13% | growth inhibition ([1]; at 3.7 µM): 38% | growth inhibition ([1]; at 11.0 µM): 91% (active) | growth inhibition ([1]; at 33.0 µM): 97% (active) | growth inhibition ([1]; at 100.0 µM): 98% (active) | growth inhibition ([2]; at 1.2 µM): 6% | growth inhibition ([2]; at 3.7 µM): 17% | growth inhibition ([2]; at 11.0 µM): 76% (active) | growth inhibition ([2]; at 33.0 µM): 96% (active) | growth inhibition ([2]; at 100.0 µM): 97% (active) | growth inhibition ([3]; at 1.2 µM): 8% | growth inhibition ([3]; at 3.7 µM): 46% | growth inhibition ([3]; at 11.0 µM): 95% (active) | growth inhibition ([3]; at 33.0 µM): 97% (active) | growth inhibition ([3]; at 100.0 µM): 98% (active) | growth inhibition ([4]; at 1.2 µM): 18% | growth inhibition ([4]; at 3.7 µM): 57% | growth inhibition [4, 16]: 51% | growth inhibition ([4]; at 11.0 µM): 93% (active) | growth inhibition ([4]; at 33.0 µM): 97% (active) | growth inhibition [4, 17]: 96% (active) | growth inhibition ([4]; at 50.0 µM): 81.9% (active) | growth inhibition ([4]; at 100.0 µM): 98% (active) | growth inhibition ([5]; at 1.2 µM): -4% | growth inhibition ([5]; at 3.7 µM): 33% | growth inhibition [5, 16]: -3% | growth inhibition ([5]; at 11.0 µM): 95% (active) | growth inhibition ([5]; at 33.0 µM): 98% (active) | growth inhibition [5, 17]: 97% (active) | growth inhibition ([5]; at 50.0 µM): 87.8% (active) | growth inhibition ([5]; at 100.0 µM): 98% (active) | growth inhibition ([6]; at 1.2 µM): 51% | growth inhibition ([6]; at 3.7 µM): 95% (active) | growth inhibition ([6]; at 11.0 µM): 98% (active) | growth inhibition ([6]; at 33.0 µM): 99% (active) | growth inhibition ([6]; at 100.0 µM): 99% (active) | growth inhibition [7, 16]: 22% | growth inhibition [7, 17]: 92% (active) | growth inhibition ([7]; at 50.0 µM): 90.7% (active) | growth inhibition ([8]; at 1.2 µM): 8% | growth inhibition ([8]; at 3.7 µM): 10% | growth inhibition ([8]; at 11.0 µM): 11% | growth inhibition ([8]; at 33.0 µM): 32% | growth inhibition ([8]; at 100.0 µM): 77% (active) | growth inhibition [9, 16]: 23% | growth inhibition [9, 17]: 69% | growth inhibition ([9]; at 50.0 µM): 29.4% | growth inhibition ([10]; at 1.2 µM): 2% | growth inhibition ([10]; at 3.7 µM): 10% | growth inhibition [10, 16]: 69% | growth inhibition ([10]; at 11.0 µM): 24% | growth inhibition ([10]; at 33.0 µM): 91% (active) | growth inhibition [10, 17]: 96% (active) | growth inhibition ([10]; at 50.0 µM): 89.5% (active) | growth inhibition ([10]; at 100.0 µM): 95% (active) | growth inhibition ([11]; at 1.2 µM): 4% | growth inhibition ([11]; at 3.7 µM): 2% | growth inhibition ([11]; at 11.0 µM): 20% | growth inhibition ([11]; at 33.0 µM): 95% (active) | growth inhibition ([11]; at 100.0 µM): 99% (active) | growth inhibition ([12]; at 1.2 µM): 61% | growth inhibition ([12]; at 3.7 µM): 91% (active) | growth inhibition ([12]; at 11.0 µM): 97% (active) | growth inhibition ([12]; at 33.0 µM): 99% (active) | growth inhibition ([12]; at 100.0 µM): 98% (active) | growth inhibition ([13]; at 1.2 µM): 44% | growth inhibition ([13]; at 3.7 µM): 91% (active) | growth inhibition ([13]; at 11.0 µM): 97% (active) | growth inhibition ([13]; at 33.0 µM): 98% (active) | growth inhibition ([13]; at 100.0 µM): 98% (active) | growth inhibition [14, 16]: 44% | growth inhibition [14, 17]: 97% (active) | growth inhibition ([14]; at 50.0 µM): 81.4% (active) | growth inhibition ([15]; at 1.2 µM): 15% | growth inhibition ([15]; at 3.7 µM): 29% | growth inhibition ([15]; at 11.0 µM): 86% (active) | growth inhibition ([15]; at 33.0 µM): 97% (active) | growth inhibition ([15]; at 100.0 µM): 97% (active)
